# Experimental data as given in ChEMBL document CHEMBL3988442, “University of Dundee, Small-Polar-MMV Screening Library” (2021).
# The campaign covered roughly 48,000 compounds. About 13,000 (27%) showed an effect of 50% or more. Some of the results follow.
# System: Wolbachia pipientis
# Test: Anti-Wolbachia Cell-Based Screen
# Format: functional
# Set-up: scale not given: in the data most compounds retested in dose-response had high values
# Details: 5 µM
row,SMILES,Percent Effect
1,c1ncn(CC2CCCN(Cc3noc(C4CC4)n3)C2)n1 (stereo not given),115%
2,Cc1cc(CN(C)Cc2csc(-c3ccc(C(C)C)cc3)n2)no1,-4.334%
3,CCc1ccc(C(=O)N(c2cccnc2)C(C)C)cc1S(C)(=O)=O,-4.905%
4,OCCCN1CCCC1c1cccc(Br)c1 (stereo not given),-6.004%
5,Cn1nc(C2CCN(C(=O)c3cnccn3)C2)cc1CCO (stereo not given),76.91%
6,CCCNC(=O)COc1cc(C)c2c(C)nn(-c3ccc(C)cc3)c2n1,109.7%
7,Cc1cc2ncc(C(C)NCc3cccnc3)c(C)n2n1 (stereo not given),0.9631%
8,CNS(=O)(=O)c1ccc(CNC(=O)Nc2ccccn2)s1,-5.463%
9,O=C(c1[nH]nc2c1CCCC2)N1CCC(OCCN2CCCCC2)C1 (stereo not given),5.05%
10,Cc1cc(C(C)(O)CNC(=O)CCOCC(C)C)c(C)o1 (stereo not given),51.29%
11,CC(CNC(=O)CCc1ccccn1)c1ccsc1 (stereo not given),1.276%
12,CC(C)c1n[nH]c(C2CN(C(=O)C3=COCC3)CCO2)n1 (stereo not given),-4.984%
13,COCCCN(C)C(=O)Cn1cccc(OC)c1=O,-68.57%
14,Cc1cc(C2CCCCN2C(=O)CN2CC3(CCNCC3)OC2=O)no1 (stereo not given),-1.974%
15,Cc1cccc(CN2C[C@H]3OC(=O)N(CCCN4CCOCC4)[C@H]3C2)n1,-5.32%
16,CS(=O)(=O)NCC1CCCCN1Cc1cccc(C#N)c1 (stereo not given),20.87%
17,CCCc1cc(C(=O)NC(c2ccccc2)c2n[nH]c(C)n2)[nH]n1 (stereo not given),3.333%
18,CCc1noc(C(C)N2CCN(CC(=O)N3CCOCC3)CC2)n1 (stereo not given),97.96%
19,CC(C)c1noc(C(C)N2CCN(c3ccc(C#N)cn3)CC2)n1 (stereo not given),186.4%
20,CCCn1ncc(C(=O)NCc2n[nH]c3c2CCCCC3)c1C,-11.8%
21,COc1cn(-c2ccccc2)nc1C(=O)NCCN1CCCC(C)C1 (stereo not given),85.45%
22,Cc1nnc(C2Cc3ccccc3CN2Cc2ncc(C(C)(C)C)o2)o1 (stereo not given),21.52%
23,CCOc1ccc(CN2C(=O)CC(C)(C)C2=O)nc1,-21.77%
24,COc1ncccc1NC(=O)NCC1CCS(=O)(=O)C1 (stereo not given),-8.215%
25,Cc1cc(NC(=O)NCCc2ccc3c(c2)OCCO3)n(C)n1,-3.946%

row,SMILES,Percent Effect
1,COc1c(C)cc(CNCc2ccnc(N3CCOCC3)c2)cc1C.Cl,93.56%
2,Cc1ccc(C(=O)N2CCC3(CCC(C(=O)NCC4CC4)O3)CC2)o1 (stereo not given),101.4%
3,CCCOC1CCCN(C(=O)c2ccnnc2)C1 (stereo not given),0.837%
4,Cc1cc(-c2cc(N)c(=O)n(CC(=O)NC3CCCC3)n2)c(C)o1,122.3%
5,O=C(c1coc(CN2CCN(c3ccccc3F)CC2)n1)N1CCCC1,-9.887%
6,CCN(C(=O)CNc1cc(C)c(F)cc1C(N)=O)C1CC1,-0.2217%
7,COc1ccccc1CCNC(=O)CN1CCCC1c1noc(C)n1 (stereo not given),-5.748%
8,CC(C)Oc1cc(N2CCN(Cc3ccsc3)C(CCO)C2)nc(N)n1 (stereo not given),-3.773%
9,CC1COCCN1C(=O)c1cnccn1 (stereo not given),93.18%
10,COc1cccc(CCCN2CCC(N(C)S(C)(=O)=O)CC2)c1,-2.016%
11,CC(=O)N1CCCCC1c1ncnn1-c1ccc2nc(C)sc2c1 (stereo not given),1.056%
12,Cc1cnccc1NC(=O)CCc1ccsc1,-8.034%
13,CC(=O)NCC(=O)N1CCC(C2CCN(Cc3ccc(Cl)cc3)C2)CC1 (stereo not given),-7.699%
14,CCc1nc(CSc2nnc(N)n2C2CC2)no1,6.66%
15,COCC1c2nnn(CC3CC3)c2CCN1C(=O)c1cnccn1 (stereo not given),-15.7%
16,COc1cc2c(cc1OC)S(=O)(=O)N(Cc1cc(C)on1)C2=O,-6.413%
17,CCCc1nc(CN(CC)C(=O)c2ccc(OC)c(OC)c2)no1,-5.69%
18,CCC(C(=O)N(Cc1ccccc1OC)C1CC1)n1cccn1 (stereo not given),-4.851%
19,CCOC(=O)Cn1cnc2nc3n(c2c1=O)CCC3,-20.3%
20,CCC1CN(C(=O)COc2ccc(C)nc2)CCO1 (stereo not given),-3.761%
21,CC(C)N1CC(C(=O)NCCc2csc(-c3ccncc3)n2)CC1=O (stereo not given),2.271%
22,Cc1ccc(CNC(=O)c2ccc(CNS(C)(=O)=O)o2)cc1F,2.956%
23,O=C1N(Cc2cccc(F)c2F)CCCC1(O)CNCC1CCCCC1 (stereo not given),-14.65%
24,O=C1CC(c2ccc(F)cc2)c2cnn(C3CCCC3)c2N1 (stereo not given),-2.721%
25,CCS(=O)(=O)CCSc1ccc(Cl)cc1,82.02%

row,SMILES,Percent Effect
1,CN(Cc1nnc2ccccn12)C(=O)CCNC(=O)C(C)(C)C,7.202%
2,Cc1nc(CN2Cc3nccn3CC(CN3CCOCC3)C2)cs1.O=C(O)C(F)(F)F.O=C(O)C(F)(F)F (stereo not given),-3.569%
3,CSC(CNS(N)(=O)=O)c1cccc(Cl)c1 (stereo not given),-15.56%
4,O=C(c1ccccc1)N(CC1CC1)c1cccnc1,119.1%
5,CCCc1nnc2sc(C3CCN(C4CCN(C)CC4)CC3)nn12,110.3%
6,Cc1ccc(NC(=O)Nc2cnc(N3CCN(C)CC3)nc2)cc1,130.1%
7,Cc1cc(CNC(=O)NCCOc2ccc(F)c(F)c2)on1,-11.19%
8,CN1CCN(Cc2cn3c(n2)CN(CC2CC2)CC3)CC1,0.4207%
9,O=C(NCC1=CCCCC1)C(c1cccnc1)N1CCCC1 (stereo not given),4.63%
10,CN(C)c1ncnc2c1CCN(S(=O)(=O)c1ccccc1C(F)(F)F)C2,15.95%
11,CCCc1nc(CN2CCOC(CNc3cccnn3)C2)cs1 (stereo not given),6.887%
12,CCc1nc(NS(=O)(=O)c2ccc(F)cc2Cl)no1,2.388%
13,NS(=O)(=O)CCNC(=O)c1nnn(-c2ccc(F)cc2)c1C1CC1,1.057%
14,CC(=O)c1ccc(N2CCCC(CO)(CCc3ccccc3)C2)nc1 (stereo not given),11.39%
15,Cc1cn2nc(N3CCCN(Cc4noc(C)n4)CC3)sc2n1,4.27%
16,NC(=O)C1CCN(CC(=O)N2CCCC2c2ccsc2)CC1 (stereo not given),-14.97%
17,O=C(O)C(c1ccc2[nH]ccc2c1)N1CCOCC1 (stereo not given),14%
18,CCCOc1cc(CNC(=O)Nc2cccnc2N2CCCC2)ccn1,3.924%
19,CCn1nc(C)c(CNC(=O)c2cn(CCC3CCCCN3)nn2)c1C (stereo not given),-6.64%
20,Cn1cc(CN2CCC3(CCC(C(=O)NCC4CC4)C3)CC2)cn1.O=C(O)C(F)(F)F (stereo not given),38.61%
21,CCc1nc(C)c(C(=O)N2CCNCC2C(=O)Nc2ccc(C)nc2)o1 (stereo not given),1.705%
22,CC(C)OCCCNC(=O)CN1CCC(N2CCN(C)C2=O)CC1,-1.952%
23,CCS(=O)(=O)NC1CCCN(Cc2ccn(C)c(=O)c2)C1 (stereo not given),5.979%
24,Cc1cc(NS(=O)(=O)c2c[nH]c3ncccc23)no1,-5.183%
25,O=C1CN(C(=O)OCc2ccccc2)CC(O)CN1Cc1ccco1 (stereo not given),93.23%

row,SMILES,Percent Effect
1,Cc1nnc(N2C[C@H](OCCCn3cccn3)[C@H]3OCCC[C@H]32)s1,1.098%
2,CC(C)c1cc(C(=O)NCCN2CCCS2(=O)=O)n[nH]1,-2.781%
3,Cc1csc(C(C#N)C(=O)Nc2ccccc2)n1 (stereo not given),-10.65%
4,O=C(N[C@@H]1CN(Cc2cccc(F)c2)C[C@H]1O)c1cscn1,114.1%
5,CN(Cc1ccco1)Cc1cncc2c1CCN(S(C)(=O)=O)C2.Cl.Cl,114%
6,CCn1nc(C(C)C)cc1C(=O)NCC1CCCN(c2ccccn2)C1 (stereo not given),125%
7,COc1ccc2c(c1)C1(CCN(Cc3ccncc3)CC1)N(C)CC2,-5.195%
8,O=C(CCNC(=O)c1ccoc1)Nc1cccc(F)c1,8.68%
9,CC(CCNC(=O)NCCc1ccncc1)c1ccccc1 (stereo not given),4.177%
10,Cc1c(CN2CCCC2(C)C(=O)NC2CCCC2)cnn1C (stereo not given),156.7%
11,CCC(=O)N1CCC2(CC1)c1nc[nH]c1CCN2S(C)(=O)=O,-5.847%
12,COc1cccc(CN2CC(O)CN(S(C)(=O)=O)CC2=O)c1OC (stereo not given),96.57%
13,CC(C(=O)N1CCn2cncc2C1)N1C[C@@H](C)O[C@@H](C)C1 (stereo not given in full),4.778%
14,CC(C)(C)c1nc(CN2CCCN(Cc3cccs3)CC2)no1,85.49%
15,COCCN1CC(C(=O)N(C)Cc2ccc(Cl)s2)CC1=O (stereo not given),25.53%
16,COc1cccc(-c2c[nH]c(C3CCCN3)n2)c1.Cl.Cl (stereo not given),-13.27%
17,Cc1noc(CNc2cccc(C(=O)N3CCCC(O)C3)c2)n1 (stereo not given),7.269%
18,CN(CC1CCOC1)S(=O)(=O)c1cccc(C(=O)N2CCCCCC2)c1 (stereo not given),127.8%
19,COc1ccc(NC(=O)CNc2cccc3c2CCCC3)c(OC)c1,-2.331%
20,Cc1ccnn1CCC(=O)N1CCN(C2CCc3ccccc3C2)CC1 (stereo not given),-3.022%
21,Cc1cc(C)n(Cc2ccc(-c3noc(C(=O)NCCO)n3)cc2)n1,112.8%
22,CS(=O)(=O)c1cccc(C(N)c2ccc(F)c(F)c2)c1.Cl (stereo not given),-2.394%
23,CNC(=O)c1cnc(/C=C/c2ccc(O)c(OC)c2)s1,0.2416%
24,Cc1nc(CN2CCC(O)(c3ccccc3F)CC2)c2ccccn12.O=C(O)CC(O)(CC(=O)O)C(=O)O,94.96%
25,O=C(O)CC[C@@H]1CN(c2ncnc3[nH]ccc23)CC[C@@H]1N1CCOCC1,-3.371%
